Assay results taken from PubChem BioAssay (EPA / NIEHS).
Inconclusive results are not listed. Calls of active or inactive are those of the source. Rule for the calls, unless noted: active = hit-call score of the fitted dose curve at least 0.9, where 1 is the maximum; inconclusive = response in the unintended direction; inactive = score below 0.9.

Columns and labels:
[1] = ATG_TAL_CIS: Attagene CIS-FACTORIAL HepG2 Assay for human TAL Basal Promoter (AID 2282966; active = hit-call score of the fitted dose curve at least 0.9, where 1 is the maximum; inactive = score below 0.9;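 note: background control endpoint measuring basal TAL promoter reporter mRNA not a specific factor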); details: HepG2 Attagene cis-factorial TAL promoter reporter; actives raise or lower the signal
In short: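 Readout: reporter mRNA, fluorescence by CE. System: HepG2, transient multi-reporter transfection, endogenous TF activity. Exposure: 24 h. Analysis: bidirectional, DMSO-normalized; background control.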

[2] = ATG_TGFb_CIS: Attagene CIS-FACTORIAL HepG2 Assay for human Transforming Growth Factor (TGF) (AID 2282967; active = hit-call score of the fitted dose curve at least 0.9, where 1 is the maximum; inactive = score below 0.9); details: HepG2 Attagene CIS TGFb reporter, mRNA transcription; actives raise or lower the signal
In short: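 Transcript-level reporter readout: HepG2 transfectants, 24 h exposure, RNA to cDNA, reporter-specific PCR, fluorescent primer extension, capillary sizing against ROX standards. Gain- or loss-of-signal relative to DMSO.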

[3] = ATG_VDRE_CIS: Attagene CIS-FACTORIAL HepG2 Assay for human Vitamin D Receptor Element (VDRE) (AID 2282968; active = hit-call score of the fitted dose curve at least 0.9, where 1 is the maximum; inactive = score below 0.9); details: HepG2 VDRE cis-reporter transcription, actives raise or lower the signal
In short: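 HepG2 cells transiently transfected with cis-element reporter units, dosed 24 h; reporter mRNA measured by RT-PCR, 6-FAM labeling, HpaI digestion and capillary electrophoresis. Activity fitted bidirectionally against DMSO baseline.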

[4] = target: Estrogen receptor (Homo sapiens) (UniProt P03372); assay: ATG_ERa_TRANS: Attagene TRANS-FACTORIAL HepG2 Assay for human Estrogen Receptor alpha (ERa) (AID 2282970); details: HepG2 Attagene TRANS ERa GAL4 reporter, mRNA
In short: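 Transactivation via ERa-Gal4 chimera in HepG2; 24 hour incubation; reporter mRNA detected by fluorescence RT-PCR and capillary electrophoresis.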

[5] = target: X-box-binding protein 1 (Homo sapiens) (UniProt P17861); assay: ATG_Xbp1_CIS: Attagene CIS-FACTORIAL HepG2 Assay for human X-box Binding Protein 1 (XBP1) (AID 2282972; active = hit-call score of the fitted dose curve at least 0.9, where 1 is the maximum; inactive = score below 0.9); details: HepG2 XBP1 cis-element reporter, Attagene multiplex; actives raise or lower the signal
In short: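 After a 24-hour chemical exposure of HepG2 cells carrying cis-regulated reporters, reporter mRNA levels are assessed. Quantification uses RT-PCR, 6-FAM labelling and capillary electrophoresis. Gain- or loss-of-signal is fitted against DMSO.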

[6] = ATG_M_19_TRANS: Attagene TRANS-FACTORIAL HepG2 Assay for M19 Transcription Factor (Internal Marker) (AID 2282974); details: HepG2 Attagene TRANS-FACTORIAL M19 internal marker reporter
In short: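 Cells: human HepG2, transiently transfected with multiplexed reporter transcription units. Exposure: 24 h. Detection: RT-PCR of reporter mRNA with capillary electrophoresis. Analysis: gain-of-signal vs DMSO.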

[7] = target: Bile acid receptor (Homo sapiens) (UniProt Q96RI1); assay: ATG_FXR_TRANS: Attagene TRANS-FACTORIAL HepG2 Assay for Farnesoid X Receptor (FXR) (AID 2282979); details: HepG2 Attagene TRANS FXR-GAL4 reporter transcription;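 note: hits raise reporter mRNA above DMSO so AC50 marks FXR activation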
In short: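 Chimeric FXR-GAL4 activity in transiently transfected human HepG2 liver cells is scored as induction of reporter mRNA after 24 h of dosing. Detection uses RT-PCR with fluorescent labelling and capillary electrophoresis, with DMSO serving as baseline.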

[8] = target: Oxysterols receptor LXR-alpha (Homo sapiens) (UniProt Q13133); assay: ATG_LXRa_TRANS: Attagene TRANS-FACTORIAL HepG2 Assay for human Liver X Receptor alpha (LXRa) (AID 2282980); details: HepG2 Attagene TRANS reporter, LXRa transactivation
In short: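 Transient HepG2 transfectants, 24 h dosing, RT-PCR/CE mRNA reporter quantitation; gain-of-signal vs DMSO.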

[9] = ATG_M_06_TRANS: Attagene TRANS-FACTORIAL HepG2 Assay for M06 Transcription Factor (Internal Marker) (AID 2282983); details: HepG2 Attagene TRANS M06 internal marker reporter;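 note: reporter transcript level by RT-PCR then capillary electrophoresis fluorescence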
In short: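 Measured by capillary electrophoresis of fluorescently labelled RT-PCR products, this endpoint reflects reporter mRNA in HepG2 cells harbouring exogenous NR-GAL4 reporter constructs after 24 h exposure, with DMSO as baseline.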

[10] = ATG_M_32_TRANS: Attagene TRANS-FACTORIAL HepG2 Assay for M32 Transcription Factor (Internal Marker) (AID 2282984); details: HepG2 Attagene TRANS M32 internal marker reporter;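 note: transcript level of a background control reporter unit measured by RT-PCR and capillary electrophoresis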
In short: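 HepG2 cells transiently transfected with multiple GAL4-UAS reporter transcription units, dosed for 24 hours; reporter mRNA quantified by RT-PCR, 6-FAM primer extension, HpaI digestion and capillary electrophoresis. Gain-of-signal fitted versus DMSO baseline; internal background-control marker.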

[11] = target: Nuclear receptor subfamily 4 group A member 2 (Homo sapiens) (UniProt P43354); assay: ATG_NURR1_TRANS: Attagene TRANS-FACTORIAL HepG2 Assay for human Nuclear Receptor Related Protein 1 (NURR1) (AID 2282985); details: HepG2 Attagene TRANS reporter, mRNA readout
In short: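 HepG2 cells transiently transfected with GAL4-UAS reporter units and chimeric NR-Gal4 constructs; chemical exposure 24 h. Reporter mRNA quantified by RT-PCR, fluorescent labelling and capillary electrophoresis; gain of signal fitted relative to DMSO baseline.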

[12] = target: Transcriptional activator Myb (Homo sapiens) (UniProt P10242); assay: ATG_Myb_CIS: Attagene CIS-FACTORIAL HepG2 Assay for human Myeloblastosis (Myb) Proto-Oncogene Transcription Factor (AID 2282986; active = hit-call score of the fitted dose curve at least 0.9, where 1 is the maximum; inactive = score below 0.9); details: HepG2 Attagene CIS-FACTORIAL Myb reporter transcription; actives raise or lower the signal
In short: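 Steps: transfect HepG2 with cis-regulated reporter units; dose with chemical for 24 h; isolate RNA, reverse-transcribe, PCR-amplify and FAM-label reporter sequences; digest with HpaI; resolve by capillary electrophoresis. Activity fitted in both directions relative to DMSO.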

[13] = ATG_GAL4_TRANS: Attagene TRANS-FACTORIAL HepG2 Assay for GAL4 (Internal Marker) (AID 2282976); details: HepG2 Attagene TRANS GAL4 internal marker reporter
In short: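 Fluorescence from capillary electrophoresis of labelled RT-PCR products quantifies reporter mRNA induction after 24 h dosing of HepG2 cells carrying transfected GAL4-UAS reporter transcription units. Vehicle DMSO serves as baseline.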

[14] = target: Glucocorticoid receptor (Homo sapiens) (UniProt P04150); assay: ATG_GR_TRANS: Attagene TRANS-FACTORIAL HepG2 Assay for human Glucocorticoid Receptor (GR) (AID 2282978); details: HepG2 Attagene TRANS GR reporter, mRNA transcription;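 note: activators score as hits since higher reporter transcript over DMSO is fitted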
In short: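 In this trans-factorial format, exogenous NR-GAL4 chimeric proteins in transfected HepG2 cells regulate GAL4-UAS reporter transcription. After 24 h treatment, reporter mRNA induction relative to DMSO is read by RT-PCR and capillary electrophoresis.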

[15] = target: Hepatocyte nuclear factor 4-alpha (Homo sapiens) (UniProt P41235); assay: ATG_HNF4a_TRANS: Attagene TRANS-FACTORIAL HepG2 Assay for human Hepatocyte Nuclear Factor 4 alpha (HNF4a) (AID 2282982); details: HepG2 HNF4a transactivation reporter, mRNA readout
In short: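 HepG2 cells transiently transfected with multiplexed GAL4-UAS reporter units responsive to chimeric NR-GAL4 proteins; compound exposure 24 h. Reporter mRNA quantified by RT-PCR, 6-FAM labelling, HpaI digestion and capillary electrophoresis; gain of signal versus DMSO baseline.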

[16] = target: Nuclear receptor subfamily 1 group I member 3 (Homo sapiens) (UniProt Q14994); assay: ATG_CAR_TRANS: Attagene TRANS-FACTORIAL HepG2 Assay for human Constitutive Androstane Receptor (CAR) (AID 2282969); details: HepG2 Attagene TRANS-FACTORIAL CAR reporter;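 note: activators raise reporter mRNA above DMSO so AC50 marks induction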
In short: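 HepG2 cells transiently transfected with multiplexed GAL4-UAS reporter units expressing chimeric NR-Gal4 proteins; compound exposure 24 h. Reporter mRNA measured by RT-PCR, 6-FAM labelling, HpaI digestion and capillary electrophoresis; gain-of-signal fitted against DMSO baseline.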

[17] = target: Oxysterols receptor LXR-beta (Homo sapiens) (UniProt P55055); assay: ATG_LXRb_TRANS: Attagene TRANS-FACTORIAL HepG2 Assay for human Liver X Receptor beta (LXRb) (AID 2282981); details: HepG2 Attagene TRANS GAL4-LXRb reporter, mRNA
In short: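 HepG2 cells transiently transfected with multiple reporter transcription units carrying chimeric NR-Gal4 proteins acting on GAL4-UAS reporters; compound exposure 24 h. Reporter mRNA quantified by RT-PCR, 6-FAM labelling, HpaI digestion and capillary electrophoresis; gain of signal versus DMSO.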

[18] = target: Estrogen-related receptor gamma (Homo sapiens) (UniProt P62508); assay: ATG_ERRg_TRANS: Attagene TRANS-FACTORIAL HepG2 Assay for human Estrogen-Related Receptor gamma (ERRg) (AID 2282977); details: HepG2 Attagene TRANS reporter, ERRg transactivation;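 note: hits increase reporter signal over DMSO so potencies reflect activators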
In short: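 Transient HepG2 transfectants, 24 h compound exposure, GAL4-UAS reporter mRNA by RT-PCR/6-FAM labelling/capillary electrophoresis; positive direction vs DMSO.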

Measured: AC50

Glucocorticoid receptor (Homo sapiens), sequence (P04150 whole entry, looked up, the tested form may be a part): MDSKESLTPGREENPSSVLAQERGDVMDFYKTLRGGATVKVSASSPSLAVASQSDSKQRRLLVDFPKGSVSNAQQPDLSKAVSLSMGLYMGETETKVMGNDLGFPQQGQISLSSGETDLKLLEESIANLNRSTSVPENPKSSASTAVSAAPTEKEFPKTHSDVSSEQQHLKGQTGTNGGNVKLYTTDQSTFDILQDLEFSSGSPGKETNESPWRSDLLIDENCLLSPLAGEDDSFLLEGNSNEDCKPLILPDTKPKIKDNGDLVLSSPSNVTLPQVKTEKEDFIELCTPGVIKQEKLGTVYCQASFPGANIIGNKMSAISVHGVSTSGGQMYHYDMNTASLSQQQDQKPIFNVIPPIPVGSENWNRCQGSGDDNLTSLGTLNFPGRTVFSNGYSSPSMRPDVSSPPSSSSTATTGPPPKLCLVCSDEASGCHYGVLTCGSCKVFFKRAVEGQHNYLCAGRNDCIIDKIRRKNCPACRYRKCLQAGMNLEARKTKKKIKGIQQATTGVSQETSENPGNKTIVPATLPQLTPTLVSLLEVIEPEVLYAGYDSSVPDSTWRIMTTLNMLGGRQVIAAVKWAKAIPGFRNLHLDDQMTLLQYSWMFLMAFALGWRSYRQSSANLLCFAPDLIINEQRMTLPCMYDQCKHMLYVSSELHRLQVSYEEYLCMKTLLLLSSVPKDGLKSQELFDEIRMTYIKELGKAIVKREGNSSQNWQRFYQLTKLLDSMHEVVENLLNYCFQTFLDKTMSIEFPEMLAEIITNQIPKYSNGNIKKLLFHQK
Transcriptional activator Myb (Homo sapiens), sequence (P10242 whole entry, looked up): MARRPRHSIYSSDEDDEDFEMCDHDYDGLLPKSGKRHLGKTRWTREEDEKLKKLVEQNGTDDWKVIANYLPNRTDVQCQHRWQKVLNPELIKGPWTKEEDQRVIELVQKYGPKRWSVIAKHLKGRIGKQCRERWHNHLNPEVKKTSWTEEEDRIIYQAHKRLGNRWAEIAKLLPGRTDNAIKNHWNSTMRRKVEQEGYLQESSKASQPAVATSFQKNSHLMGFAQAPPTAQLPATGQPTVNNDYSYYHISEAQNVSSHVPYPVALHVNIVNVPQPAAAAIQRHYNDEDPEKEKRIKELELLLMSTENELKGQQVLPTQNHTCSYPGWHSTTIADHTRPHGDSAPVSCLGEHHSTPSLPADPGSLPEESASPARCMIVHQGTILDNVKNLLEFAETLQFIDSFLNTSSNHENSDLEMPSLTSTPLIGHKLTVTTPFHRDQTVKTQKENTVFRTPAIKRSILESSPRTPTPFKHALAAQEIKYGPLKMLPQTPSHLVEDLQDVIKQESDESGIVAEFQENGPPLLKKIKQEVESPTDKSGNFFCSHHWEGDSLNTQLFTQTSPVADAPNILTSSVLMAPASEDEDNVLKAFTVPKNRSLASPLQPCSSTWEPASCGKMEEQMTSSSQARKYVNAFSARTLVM
Nuclear receptor subfamily 4 group A member 2 (Homo sapiens), sequence (P43354 whole entry, looked up, the tested form may be a part): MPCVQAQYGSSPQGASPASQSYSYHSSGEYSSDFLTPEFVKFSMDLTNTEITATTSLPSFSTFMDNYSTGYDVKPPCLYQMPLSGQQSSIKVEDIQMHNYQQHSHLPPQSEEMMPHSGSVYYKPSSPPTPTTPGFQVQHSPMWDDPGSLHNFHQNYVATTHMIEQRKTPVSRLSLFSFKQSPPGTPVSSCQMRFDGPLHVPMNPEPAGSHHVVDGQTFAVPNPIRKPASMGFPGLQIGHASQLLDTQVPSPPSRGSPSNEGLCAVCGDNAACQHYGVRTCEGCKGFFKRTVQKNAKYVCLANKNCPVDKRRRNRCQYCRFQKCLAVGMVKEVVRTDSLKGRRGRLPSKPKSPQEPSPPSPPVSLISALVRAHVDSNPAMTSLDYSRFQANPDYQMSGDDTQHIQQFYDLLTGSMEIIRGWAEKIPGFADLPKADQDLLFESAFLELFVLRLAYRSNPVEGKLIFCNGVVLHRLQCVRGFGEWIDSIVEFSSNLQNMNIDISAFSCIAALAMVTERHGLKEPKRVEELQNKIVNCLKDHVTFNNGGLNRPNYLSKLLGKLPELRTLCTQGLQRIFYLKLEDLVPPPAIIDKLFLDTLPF
Bile acid receptor (Homo sapiens), sequence (Q96RI1 whole entry, looked up, the tested form may be a part): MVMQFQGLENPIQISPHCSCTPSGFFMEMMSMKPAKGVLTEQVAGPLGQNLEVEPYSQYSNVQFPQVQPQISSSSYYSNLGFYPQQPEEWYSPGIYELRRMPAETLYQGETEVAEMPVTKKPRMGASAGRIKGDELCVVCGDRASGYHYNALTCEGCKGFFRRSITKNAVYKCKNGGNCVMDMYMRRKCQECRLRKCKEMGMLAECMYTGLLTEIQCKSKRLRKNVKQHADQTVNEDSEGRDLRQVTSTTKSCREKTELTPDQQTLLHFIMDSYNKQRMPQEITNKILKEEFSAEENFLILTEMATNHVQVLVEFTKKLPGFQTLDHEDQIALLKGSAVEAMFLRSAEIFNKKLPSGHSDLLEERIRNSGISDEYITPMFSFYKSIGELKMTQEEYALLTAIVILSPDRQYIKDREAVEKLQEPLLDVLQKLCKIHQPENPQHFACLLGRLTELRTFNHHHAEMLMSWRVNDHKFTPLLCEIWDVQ
Estrogen receptor (Homo sapiens), sequence (P03372 whole entry, looked up, the tested form may be a part): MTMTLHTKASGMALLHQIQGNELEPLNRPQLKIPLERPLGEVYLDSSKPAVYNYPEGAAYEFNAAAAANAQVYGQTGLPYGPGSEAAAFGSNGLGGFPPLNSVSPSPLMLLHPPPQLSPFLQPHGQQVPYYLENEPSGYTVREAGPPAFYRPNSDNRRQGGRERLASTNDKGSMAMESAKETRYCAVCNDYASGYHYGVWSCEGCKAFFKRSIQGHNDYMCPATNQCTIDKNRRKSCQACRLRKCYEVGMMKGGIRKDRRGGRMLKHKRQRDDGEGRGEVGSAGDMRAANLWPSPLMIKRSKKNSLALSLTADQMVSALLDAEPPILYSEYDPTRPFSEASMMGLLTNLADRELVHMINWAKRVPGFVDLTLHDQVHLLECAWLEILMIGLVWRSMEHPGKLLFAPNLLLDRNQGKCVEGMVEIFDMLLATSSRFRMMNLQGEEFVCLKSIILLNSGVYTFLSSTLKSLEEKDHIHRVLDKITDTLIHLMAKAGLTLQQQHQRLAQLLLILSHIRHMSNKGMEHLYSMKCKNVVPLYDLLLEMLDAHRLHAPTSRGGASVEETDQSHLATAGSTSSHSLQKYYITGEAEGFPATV
Hepatocyte nuclear factor 4-alpha (Homo sapiens), sequence (P41235 whole entry, looked up, the tested form may be a part): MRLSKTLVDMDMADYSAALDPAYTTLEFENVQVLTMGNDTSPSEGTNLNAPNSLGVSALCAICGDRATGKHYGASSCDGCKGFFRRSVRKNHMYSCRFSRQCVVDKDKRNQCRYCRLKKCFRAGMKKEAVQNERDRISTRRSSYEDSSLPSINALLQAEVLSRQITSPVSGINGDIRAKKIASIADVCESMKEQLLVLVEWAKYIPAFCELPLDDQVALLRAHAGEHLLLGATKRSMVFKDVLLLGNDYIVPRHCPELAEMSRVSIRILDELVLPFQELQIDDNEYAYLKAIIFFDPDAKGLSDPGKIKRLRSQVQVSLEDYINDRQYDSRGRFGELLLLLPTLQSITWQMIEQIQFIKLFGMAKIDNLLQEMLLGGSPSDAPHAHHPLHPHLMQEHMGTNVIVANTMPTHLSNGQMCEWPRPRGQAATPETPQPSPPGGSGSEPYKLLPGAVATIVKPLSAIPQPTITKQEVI
X-box-binding protein 1 (Homo sapiens), sequence (P17861 whole entry, looked up): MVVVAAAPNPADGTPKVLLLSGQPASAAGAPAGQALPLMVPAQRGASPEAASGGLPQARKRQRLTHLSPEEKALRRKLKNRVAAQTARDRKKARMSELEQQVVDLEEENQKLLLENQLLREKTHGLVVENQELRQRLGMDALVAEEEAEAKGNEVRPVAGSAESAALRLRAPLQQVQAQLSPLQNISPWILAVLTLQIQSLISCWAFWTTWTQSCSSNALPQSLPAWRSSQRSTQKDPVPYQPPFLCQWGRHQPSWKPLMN
Oxysterols receptor LXR-alpha (Homo sapiens), sequence (Q13133 whole entry, looked up): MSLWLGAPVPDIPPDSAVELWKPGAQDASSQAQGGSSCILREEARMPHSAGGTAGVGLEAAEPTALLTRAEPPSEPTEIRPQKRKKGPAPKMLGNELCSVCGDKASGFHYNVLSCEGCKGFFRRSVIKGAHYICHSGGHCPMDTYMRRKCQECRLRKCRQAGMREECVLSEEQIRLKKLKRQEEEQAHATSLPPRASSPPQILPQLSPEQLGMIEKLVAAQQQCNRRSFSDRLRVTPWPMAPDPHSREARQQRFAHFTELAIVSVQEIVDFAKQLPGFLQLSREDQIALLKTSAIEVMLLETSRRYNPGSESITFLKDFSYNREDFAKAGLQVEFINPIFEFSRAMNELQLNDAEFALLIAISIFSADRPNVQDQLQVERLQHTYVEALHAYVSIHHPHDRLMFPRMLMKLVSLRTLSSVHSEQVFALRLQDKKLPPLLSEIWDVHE
Estrogen-related receptor gamma (Homo sapiens), sequence (P62508 whole entry, looked up, the tested form may be a part): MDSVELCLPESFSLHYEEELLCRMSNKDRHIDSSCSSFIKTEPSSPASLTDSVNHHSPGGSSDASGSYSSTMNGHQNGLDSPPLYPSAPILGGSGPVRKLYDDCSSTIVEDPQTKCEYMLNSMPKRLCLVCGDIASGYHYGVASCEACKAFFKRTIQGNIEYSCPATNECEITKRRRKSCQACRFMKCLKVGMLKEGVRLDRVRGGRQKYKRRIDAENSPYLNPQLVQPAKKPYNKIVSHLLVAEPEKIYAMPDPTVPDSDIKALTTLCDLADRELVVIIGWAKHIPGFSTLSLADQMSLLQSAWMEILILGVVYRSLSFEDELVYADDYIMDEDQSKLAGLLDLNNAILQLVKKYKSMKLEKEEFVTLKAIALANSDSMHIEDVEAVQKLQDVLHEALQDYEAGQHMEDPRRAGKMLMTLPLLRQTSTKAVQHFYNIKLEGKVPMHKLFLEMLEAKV

NC(=O)C(F)(F)C(F)(F)C(F)(F)C(F)(F)C(F)(F)C(F)(F)C(F)(F)F
active: [4] 9.95 µM
not listed: [13] | [14] | [15] | [16] | [17] | [18]
inactive: all other assays above

CCCC(=O)OCC(COC(=O)CCC)OC(=O)CCC
not listed: [4] | [6] | [8] | [10] | [16] | [17] | [18]
inactive: all other assays above

NC(=O)C(F)(F)C(F)(F)C(F)(F)C(F)F
inactive: [1] | [3] | [4] | [5] | [13] | [7] | [9] | [10] | [12]

CC(C)OC(=O)COc1ccc(Cl)cc1Cl
inactive: [1] | [16] | [4] | [5] | [13] | [15] | [10] | [11] | [12]

CCCCCCCCCCCC(=O)Cl
active: [11] 67.6 µM
not listed: [6] | [8] | [13] | [16] | [18]
inactive: all other assays above

Nc1c(Br)cc([N+](=O)[O-])cc1Br
not listed: [6] | [9] | [11] | [16] | [17]
inactive: all other assays above

OCCCCC(F)(F)C(F)(F)C(F)(F)C(F)(F)F
inactive: [1] | [2] | [3] | [4] | [5] | [7] | [15] | [10] | [12]

CCOC(C=C(C)CCC=C(C)C)OCC
active: [3] 49.7 µM
not listed: [7] | [8] | [9] | [14] | [16] | [17]
inactive: all other assays above
